Shown are actives, neighbours in structure and some others; about 2.1% of the full set was active somewhere.
CHT allo act = human CHT allosteric activation. Q9GZV3. CHT-expressing cells, membrane potential dye, choline EC20; hits give high values; LV-AA mutant CHT in HEK293 cells. B-score at 10 µM. hit rate 0.49% among 310,000. AID 488977;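 active means initial fluorescence not abnormally high and integrated response B-score, plate-corrected, over 3 SD above library mean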
EP2 antag = blocks the human prostaglandin E2 receptor EP2; P43116; C6 glioma cells expressing human EP2, cAMP TR-FRET; cells stimulated with saturating PGE2; inhibition, % at 25 µM; hit rate 0.52% among 260,000;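 active means percent inhibition above 40 after rounding to a whole number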;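 further: rat C6 glioma host cells with rolipram phosphodiesterase inhibitor present; the protocol text gives 20 µM as final concentration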
Target sequence (P43116 whole entry, looked up): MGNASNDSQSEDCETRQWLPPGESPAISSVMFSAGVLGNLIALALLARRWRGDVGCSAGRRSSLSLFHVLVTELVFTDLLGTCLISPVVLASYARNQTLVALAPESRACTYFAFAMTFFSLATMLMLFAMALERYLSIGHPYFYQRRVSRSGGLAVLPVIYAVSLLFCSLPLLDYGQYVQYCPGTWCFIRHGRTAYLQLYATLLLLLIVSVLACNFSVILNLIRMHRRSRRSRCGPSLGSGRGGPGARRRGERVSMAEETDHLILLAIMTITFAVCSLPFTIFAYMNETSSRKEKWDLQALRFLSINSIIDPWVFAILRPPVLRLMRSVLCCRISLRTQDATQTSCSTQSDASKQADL
CHT block = human CHT choline transport inhibition; hit rate 0.86% among 310,000; Q9GZV3; B-score at 10 µM; CHT-expressing cells, membrane potential dye, choline response; hits give low values;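 active means B-score over 3 SD under the library average, and starting fluorescence ratio not unusually high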;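 further: choline stimulus applied at its EC90 after an EC20 pre-addition; B-score computed on integrated fluorescence ratio after choline addition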
EP2 modulator = EP2 receptor (human) modulation; induction, % at 25 µM; hit rate 0.83% among 260,000; EP2-expressing cells, cAMP HTRF FRET, PGE2 co-stimulation; P43116; AID 940;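 active means compounds whose cAMP rise, as percent of the full-agonist control response, exceeds 60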;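 further: rat C6 glioma line stably carrying human EP2 under a CMV promoter; the protocol text gives 20 µM as final concentration; 100% = response of wells given 1 µM PGE2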
* marks the source's active call; other numbers are inactive results; i = inactive; / = no result shown; ! = a repeat was not active.

SMILES	CHT allo act	EP2 antag	CHT block	EP2 modulator
O=C(CCSc1nc(-c2ccc3c(c2)OCO3)cc(C(F)(F)F)n1)NCCCn1ccnc1	/	12	/	-120
CC(C)OP(=O)(OC(C)C)C(Nc1ccc([N+](=O)[O-])cc1)c1cccc([N+](=O)[O-])c1 (configuration not stated)	i	6	i	-11
CCNC(=S)NNC(=O)c1cc(-c2cccnc2)nc2ccccc12	i	44*	i	22
Cc1cc(C)c(C(=O)/C=C/c2ccc(C(C)C)cc2)c(=O)[nH]1	i	83*	i	3
COc1ccc(OCc2nnc(SCC(=O)N3CCc4ccccc43)n2-c2ccc(F)cc2)cc1	/	11	/	5
O=C(CCCN1C(=O)/C(=C\c2cccs2)SC1=S)NNC(=O)c1ccncc1	i	8	i	2
CCOC(=O)CNc1c(-c2ccc(OC)cc2)nc2ccc(Cl)cn12	i	18	i	-19
N=c1c(C(=O)NC2CCCCC2)cc2c(=O)n3ccccc3nc2n1CCc1ccccc1	7.3*	/	i	/
O=C(COc1ccccc1)Nc1ccccc1N1CCCCC1	i	11	i	64*!
Nc1c(C(=O)NC2CC2)c2nc3ccccc3nc2n1-c1ccc2c(c1)OCO2	i	16	i	-18
COc1ccc(CNc2ncnc3c2[nH]c2cc(OC)c(OC)cc23)cc1	i	54*	i	-36
CC(CCC(=O)O)(c1cc(Br)c(O)c(Br)c1)c1cc(Br)c(O)c(Br)c1	/	40*	/	48
CCN1CCN(c2ncnc3c2cnn3-c2ccccc2)CC1	i	12	i	-16
Cc1ccc(-n2[nH]c(C)c(/C=N/NC(=O)c3ccc([N+](=O)[O-])cc3)c2=O)c(C)c1	7.5*	9	i	-1
Cc1cc([N+](=O)[O-])nn1N	/	11	/	6
Cc1cc(C)n(CC(O)COc2ccc(Cl)cc2Cl)n1 (configuration not stated)	i	/	i	/
O=C(O)CC[P+](c1ccccc1)(c1ccccc1)c1ccccc1	/	47*	/	11
O=C1Nc2ccccc2/C1=C/C(=O)c1cccs1	i	69*	i	-56
Cc1cc(C)c2c(c1)c(C)cc1nnc(SCC(=O)O)n12	/	14	/	-9
COC(=O)c1sc(NC(=O)c2ccc(OC)c(Cl)c2)c(C#N)c1C	/	16	/	-93
C=C(C)Cn1c(COc2ccccc2)nc2ccccc21	/	11	/	69*
O=C1c2ccccc2C(=O)c2c(Nc3cc4c5c(ccc6c7ccc8c9c(cc(Nc%10cccc%11c%10C(=O)c%10ccccc%10C%11=O)c(c3c56)c97)-c3ccccc3C8=O)C(=O)c3ccccc3-4)cccc21	/	44*	/	2
CCOC(=O)N1CCN(C(=O)CN(c2ccccc2OCC)S(C)(=O)=O)CC1	/	8	/	1
O=C(c1ccc(Oc2ccc([N+](=O)[O-])cc2Cl)cc1)N1CCCC1	i	4	i	-32
O=C(c1ccc(Cl)cc1)N1CCn2c1nc1ccccc12	i	97*	i	-14
SMILES	CHT allo act	EP2 antag	CHT block	EP2 modulator
Nc1nc(-c2cc(-c3cccc4ccccc34)nc(N)n2)cc(-c2cccc3ccccc23)n1	/	57*	/	-10
COc1ccc2oc(=O)c(C(=O)Nc3ccc(C)cc3)cc2c1	/	5	/	-19
O=C(c1cccs1)c1no[n+]([O-])c1C(=O)c1cccs1	i	130*	i	-17
O=C(/C=C/c1ccccc1)NCCc1c[nH]c2ccccc12	i	74*	i	-134
CCOC(=O)c1c(N)sc2c1CCN(CCc1ccccc1)C2	8.1*	/	i	/
Cc1n(CCC(=O)O)c2cc(Cl)c(Cl)cc2[n+]1C	/	12	/	-20
CCOc1ccccc1C1Nc2ccccc2-c2cc(C)nn21 (configuration not stated)	/	13	/	62*
Cc1cccc2c1Sc1ccccc1CC2=O	i	15	i	64*
C=CCc1cc(C)ccc1OCCCC(C(=O)OCC)C(=O)OCC	i	7	i	61*
NS(=O)(=O)c1cc(Br)c(N=Nc2ccc(O)c3ncccc23)c(Br)c1	/	47*	/	-17
CC(C)(C)C1=NN(CC(=O)N2CCCCC2)C(=O)c2cc3ccccc3n2C1	/	/	/	-14
O=C(CN(C1CC1)S(=O)(=O)c1ccc(S(=O)(=O)N2CCCC2)cc1)Nc1ccccc1	/	4	/	-5
COc1ccc(OC)c(C2NC(=O)C(C#N)=C(S)N2c2cccc(C)c2)c1 (configuration not stated)	/	10	/	-27
Cc1cccc(C)c1OCC(O)CN1CCC(CN2C(=O)c3cccc4cccc(c34)C2=O)CC1 (configuration not stated)	i	21	-6.3*	-28
CCc1nnc(NC(=O)Cc2ccccc2OC)s1	/	11	/	-12
CC(C)NC(=O)CSc1nnc(COc2cccc3ccccc23)n1C	/	8	/	-20
CC1CCCCN1c1nc(-c2ccncc2)nc2ccccc12 (configuration not stated)	i	22	i	65*
COc1cccc([C@@H]2C[C@H](C(=O)NCc3ccc4c(c3)OCO4)N(C)S(=O)(=O)N2)c1	/	/	/	-17
Oc1ccc(-c2cn3ccccc3n2)cc1	i	4	i	-1
COc1ccc(C(NC(=O)c2cc(-c3ccccn3)n[nH]2)c2ccncc2)cc1 (configuration not stated)	/	6	/	-8
S=c1nc[nH]c2c1[nH]c1ccc(Cl)cc12	i	10	i	61*
c1ccc(-c2ncc(CSc3nncn3-c3ccccc3)s2)cc1	i	18	i	-48
COc1ccc(C2CCCN2CC(O)COc2ccccc2C(C)C)cc1 (configuration not stated)	10*	/	i	/
S=C1NCC(CI)[N+]12CCOCC2 (configuration not stated)	/	16	/	-2
COc1cc(C(=O)NCCc2c[nH]c3ccccc23)ccc1OCc1c(C)noc1C	i	88*	i	-103
SMILES	CHT allo act	EP2 antag	CHT block	EP2 modulator
CC1Cc2nc(SCC(=O)NC3CCCCC3)n(C)c(=O)c2S1 (configuration not stated)	i	98*	i	12
c1coc(CN2CCC(c3ccc4c(c3)OCO4)CC2)c1	/	9	/	4
Nc1nc2c(c(=O)[nH]1)N[C@H](CCNc1ccc(C(=O)O)cc1)CN2	/	49*	/	29
CCc1ccccc1N(C(C)=O)c1nc(CCl)cs1	i	8	i	42
COc1ccc2cc(C#N)c(SCC(=O)OC(C)C)nc2c1	/	15	/	84*
CCc1ccc2c(c1)-c1c(s[s+]c1SC(C)=O)C(C)(C)N2	/	9	/	65*
Cc1ccc(C(=O)N2CCN(c3ncccn3)CC2)cc1	i	/	i	/

From PubChem
